Screens: PubChem, National Center for Advancing Translational Sciences (NCATS)
VP16 counter = VP16 counterscreen qHTS for inhibitors of ROR gamma transcriptional activity; Drosophila S2 Gal4-VP16 UAS-luciferase, luminescence, 20 h; Potency, µM (titrated, usually from 53.6 µM), for inactives: at the top dose activity, negative = inhibition, most hits filed as inhibitors; 310,000 compounds, 3.5% hits;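 also: Gal4-VP16 expression switched on by copper sulfate through the metallothionein promoter; nearly all actives have a fitted effect of over 50% in size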
TDP1 cell noCPT = qHTS for Inhibitors of human tyrosyl-DNA phosphodiesterase 1 (TDP1): qHTS in cells in absence of CPT; DT40 Tdp1-/- hTDP1 cells, no CPT, ATP luminescence, 48 h; Potency, µM (top dose mostly 46.2 µM), inactives show at the top dose activity change, negative = growth inhibition, usual class: inhibitors; 420,000 compounds, 15% hits; AID 686978, 2013; also: nearly all actives have a fitted effect of over 55% in size
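No-CPT arm: Tdp1-/-;hTDP1 DT40 cells (400/well) plus compounds, incubated ≥48 hr at 37 °C. Readout CellTiter-Glo luminescence.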
TDP1 inh = qHTS Assay for Inhibitors of Tyrosyl-DNA Phosphodiesterase (TDP1). Potency, µM (titrated, usually from 130 µM), inactives show at the top dose activity change, negative = inhibition, usual class: inhibitors. 350,000 compounds, 0.28% hits. Tyrosyl-DNA phosphodiesterase 1 (Homo sapiens), Q9NUW8. recombinant TDP1, AlphaScreen DNA substrate cleavage. AID 485290, 2010; also: nearly all actives have a fitted effect of over 40% in size
Target sequence (Q9NUW8 whole entry, looked up): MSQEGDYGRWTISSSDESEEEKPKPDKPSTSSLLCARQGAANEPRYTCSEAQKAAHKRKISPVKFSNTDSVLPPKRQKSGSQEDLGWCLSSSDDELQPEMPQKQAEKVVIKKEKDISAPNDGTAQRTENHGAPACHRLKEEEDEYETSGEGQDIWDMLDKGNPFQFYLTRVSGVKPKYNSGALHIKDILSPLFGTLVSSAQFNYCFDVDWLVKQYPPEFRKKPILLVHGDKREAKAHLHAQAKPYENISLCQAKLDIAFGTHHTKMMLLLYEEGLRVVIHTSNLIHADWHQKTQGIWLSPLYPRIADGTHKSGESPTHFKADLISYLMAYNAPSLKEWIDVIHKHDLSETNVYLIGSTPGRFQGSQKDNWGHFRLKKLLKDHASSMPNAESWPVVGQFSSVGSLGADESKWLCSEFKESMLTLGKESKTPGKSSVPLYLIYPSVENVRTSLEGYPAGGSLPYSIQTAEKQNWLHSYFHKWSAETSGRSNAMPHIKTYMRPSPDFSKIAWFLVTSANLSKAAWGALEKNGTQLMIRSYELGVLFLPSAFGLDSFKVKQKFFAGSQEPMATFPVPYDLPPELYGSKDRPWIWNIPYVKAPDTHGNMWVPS
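Here, a 5' biotin and 3' phosphotyrosine-FITC DNA oligonucleotide reports Tdp1 activity: intact substrate bridges AlphaScreen beads, while cleavage leaves a 3' phosphate and drops signal. All incubations at room temperature.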
RORg inh = qHTS for inhibitors of ROR gamma transcriptional activity; Drosophila S2 Gal4-RORgamma UAS-luciferase reporter, 20 h; Potency, µM (titrated, usually from 53.6 µM), without a hit: at the highest dose activity change, negative = inhibition, actives largely listed as inhibitors; 310,000 compounds, 5.4% hits; AID 2551, 2010; also: nearly all actives have a fitted effect of over 60% in size
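Stably transfected Drosophila Schneider cells are the test system, with ROR gamma fused to Gal4 and luciferase under UAS control; luminescence is read after 20 hr of 700 uM copper sulfate induction at ambient temperature.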
DT40 TDP1 CPT = qHTS for Inhibitors of human tyrosyl-DNA phosphodiesterase 1 (TDP1): qHTS in cells in presence of CPT | 420,000 compounds, 12% hits | chicken DT40 Tdp1-/-;hTDP1 cells + 20 nM CPT, ATP luminescence, 48 h | AID 686979, 2013 | Potency, µM (doses to about 46.2 µM), for the others: top-dose activity change, negative = growth inhibition, most hits filed as inhibitors; also: nearly all actives have a fitted effect of over 55% in size
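Cell growth measured by CellTiter-Glo luminescence after a minimum 48 h, 37 C compound exposure with 20 nM CPT in Tdp1-knockout DT40 cells stably expressing hTDP1, seeded 400/well; qHTS titration format.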
* hit, by the source's call; ? = inconclusive; . = no result shown; ! = not active in a repeat; [ ] = dose if it differs, or a comment. A selection: hits, their analogues and other compounds. The true share with any hit is near 19%. Calls follow the shape of the dose curve; as a rule, active = well fitted curve in the direction sought with a large enough effect; inconclusive = small, poorly fitted or top-dose-only effect, or another doubt; inactive = no such curve, though single readings can be large; an effect the other way counts as inactive or inconclusive. % is scaled to controls: 0 for no effect and ±100 for the full control effect; potency is read from the fitted curve at half-maximal effect.

SMILES	VP16 counter	TDP1 cell noCPT	TDP1 inh	RORg inh	DT40 TDP1 CPT
CN1CCN(C(=S)NC(=O)c2ccc(Cl)cc2)CC1	1µM*	?	-2.4%	0.398µM*	?
O=[N+]([O-])c1ccccc1Nc1c2ccccc2nc2ccccc12	?	?	1.2%	-29.3%	20.6µM*
CCCC1Cc2[nH]c(=O)c(C#N)cc2CO1 (stereo unspecified)	-0.3%	6.4%	.	5.3%	-6.8%
CN1C/C(=C/c2ccsc2)C(=O)/C(=C/c2ccsc2)C1	?	13µM*	2.7%	-96.5%	10.3µM*
CN(C)C(=S)NC1CCS(=O)(=O)C1 (stereo unspecified)	-6.9%	3.5%	-5.0%	-7.9%	3.0%
Cc1c(NC(=O)COC(=O)/C=C/c2ccccc2Br)c(=O)n(-c2ccccc2)n1C	.	7.3%	0.1%	.	-24.4%
O=C(Nc1ccc(S(=O)(=O)Nc2nccs2)cc1)c1ccccc1OC(F)F	.	13.8%	3.1%	.	1.1%
O=C(CSc1ccc(Cl)cc1)N1CCCC1	-6.8%[10 µM]	?	0.0%	14.1%	?
Cc1ccc(OCc2n[nH]c(=S)n2-c2ccc(Br)cc2)cc1	5.62µM*	-17.5%	.	2.24µM*	3.9%
COC(=O)c1c(C(=O)OC)c(-c2ccc(Cl)cc2)n2c1CS(=O)(=O)C2	-1.6%	20.6µM*	4.6%	1.9%	20.6µM*
Cc1cc(Cl)ccc1OCCCC(=O)Nc1cc(S(=O)(=O)N2CCOCC2)ccc1N1CCOCC1	.	16.4µM*	.	.	?
CC(C)(C)c1ccc(OCC(O)CN2CCc3ccccc3C2)cc1 (stereo unspecified)	.	16.4µM*	.	.	8.2µM*
CCN(c1cccc(C)c1)S(=O)(=O)c1nnc(NC(=O)C2CCCCC2)s1	.	?	-11.7%	.	?
O=C(CCCCN1CCCCC1)c1ccc2c(c1)Cc1ccccc1-2	?	20.6µM*	1.3%	12.6µM*	?
Cc1cc(C(=O)Nc2ccc3c(c2)OCCO3)co1	-10.5%	-24.7%	1.0%	11.6%	-24.2%
O=C(Nc1cnn(C23CC4CC(CC(C4)C2)C3)c1)c1cc(-c2ccccc2)on1	-11.5%	20.6µM*	6.5%	-7.7%	23.1µM*
Cc1ccc(NC(=S)Nn2cnnc2)cc1	-20.8%[10 µM]	?	-5.4%	-39.0%	-18.8%
CSc1ccccc1OCc1cc(C(=O)NCCn2nc(C)cc2C)no1	3.8%	?	4.4%	23.5%	11.6µM*
Cc1noc(C)c1S(=O)(=O)N(CC(=O)Nc1ccc(C(F)(F)F)cc1)c1ccc(C(C)C)cc1	.	23.1µM*	2.3%	.	16.4µM*
O=c1[nH]c2ccccc2c(O)c1SCCO	-10.0%	-1.3%	6.0%	-16.1%	12.2%
Cc1ccc(C(=O)NC(=S)N2CCN(c3cc(C)ccc3C)CC2)cc1	1µM*	?	1.5%	1µM*	?
Cc1cc(C)cc(OCC(=O)Nc2ccc(N3CCN(C(=O)c4ccco4)CC3)cc2)c1	-15.8%	17.8µM*	-1.1%	?	23.1µM*
CC(C)c1ccc(N2C(=O)[C@@H]3Cc4ccccc4CN3C2=O)cc1	-3.9%	-19.7%	9.5%	?	-13.3%
Nc1ncnc2c1ncn2[C@@H]1O[C@H](C(=O)NCc2ccc3c(c2)OCO3)[C@@H](O)[C@H]1O	.	0.2%	.	.	-12.4%
COC(=O)c1cc(C#N)c(Oc2ccc(OC)cc2)nc1C	-15.3%	-23.4%	-0.5%	-2.8%	2.7%
SMILES	VP16 counter	TDP1 cell noCPT	TDP1 inh	RORg inh	DT40 TDP1 CPT
C=C1[C@@H](O)[C@H](Cc2ccccc2)N(Cc2ccccc2Br)S1(=O)=O	.	18.4µM*	.	.	20.6µM*
COc1ccc(C)cc1Nc1n[n+](-c2ccccc2)c(-c2cc(OC)c(OC)cc2Br)s1	?	16.4µM*	.	10µM*	23.1µM*
COc1ccc(C(=O)Nc2nc(-c3ccccc3)c(C(C)=O)s2)c(OC)c1	-8.4%	?	1.2%	-21.6%	?
Oc1c(C(Nc2ccccn2)c2cccnc2)cc(Cl)c2cccnc12 (stereo unspecified)	4.47µM*	5.17µM*	10.9%	3.98µM*	4.61µM*
CCNC(=S)N(Cc1ccco1)Cc1cc2cc(OCC)ccc2[nH]c1=O	?	?	0.0%	17.8µM*	?
Cc1ccc(C(=O)N(Nc2nc3ccccc3s2)C(=O)c2ccc(C)cc2)cc1	11.2µM*	?	2.7%	8.91µM*	-20.4%
CN(Cc1ccccc1)C(=O)C1CCCN(Cc2cccc(Cl)c2)C1 (stereo unspecified)	0.7%	23.1µM*!	-2.7%	15.2%	?
O=C(NCc1cccs1)C(=O)c1c[nH]c2ccccc12	-8.0%	-0.2%	9.2%	1.1%	-16.6%
Cc1nc(C(F)(F)F)ccc1C(=O)NCC(O)c1ccccc1 (stereo unspecified)	-3.6%	2.0%	.	-3.3%	4.9%
CC1(C)CC(=O)C2=C(C1)N1C(=C(C#N)C2c2ccccc2Cl)N=C(N)c2ccccc21 (stereo unspecified)	2.7%	?	5.3%	?	?
CC(=O)NCC(=O)N1CCCC(C(=O)c2ccc(Oc3ccccc3)cc2)C1 (stereo unspecified)	-4.1%	?	5.4%	40.0%	9.2µM*
O=C(NC(=S)Nc1ccc(Cl)c(C(=O)O)c1)c1ccco1	-3.3%	1.1%	-1.7%	1.0%	17.8%
N#CC1=C(N)Oc2cc3ccccc3cc2C1c1cccs1 (stereo unspecified)	-0.4%	11.2µM*	6.8%	-13.6%	11.2µM*
O=C(CCC(=O)NC1CCCCC1)NCc1ccc(F)cc1	-2.5%	9.9%	0.0%	?	7.5%
